The list is not random: actives were taken first. Their share in the collection is about 3.8%.
tim10-1 inh – growth inhibitors of tim10-1 mutant yeast, primary screen, luminescence, uHTS | S. cerevisiae tim10-1 ts strain growth, BacTiter-Glo, 24 h | inhibition, % at 20 µM | 330,000 tested, 2.2% active | AID 463190, 2010;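 active means inhibition of at least 40%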;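 further: mutant grown at 25 °C; 0% = DMSO wells with yeast and 100% = wells holding no yeast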
Yeast superoxide – reduction of superoxide in aged yeast, primary screen, HTS; S. cerevisiae aged cells, superoxide DHE fluorescence; hits give low values; superoxide response (% of plate mean), % at 10 µM; 330,000 tested, 0.18% active; AID 2690, 2010;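 active means superoxide response under a set limit, about three screen SD below normal, cut at about 65% in these data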;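 further: yeast aged for seven days with compound at 30 °C before DHE staining; 100% = average MFI of all compound-treated wells on the plate with controls excluded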
tim23-1 inh – growth inhibitors of tim23-1 mutant yeast, primary screen, luminescence, uHTS | S. cerevisiae tim23-1 growth, BacTiter-Glo luminescence, 24 h | inhibition, % at 20 µM | 330,000 tested, 1.3% active;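 active means growth inhibition of the mutant yeast at or above 50%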;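 further: temperature-sensitive mutant grown at 25 °C; plate controls were DMSO-treated mutant yeast for no effect and medium wells lacking yeast for full effect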
TIM10 inh – growth inhibitors of isogenic TIM10 control yeast, primary screen, counter-screen for tim10-1 yeast inhibitor project, luminescence, uHTS | S. cerevisiae TIM10 strain growth, BacTiter-Glo luminescence, 24 h | inhibition, % at 10 µM | 330,000 tested, 1.4% active | AID 463195, 2010;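 active means inhibition of 40% or more at the single tested concentration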;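 further: wild-type TIM10 isogenic control strain grown at permissive 25 °C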
NALP3 yeast inh – NALP3 inflammasome inhibitors in reconstituted yeast, primary screen, luminescence, uHTS. Yeast reconstituted NLRP3/ASC/caspase-1, beta-gal luminescence, 24 h. inhibition, % at 10 µM. 330,000 tested, 0.39% active. AID 2825, 2010;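 active means inhibition of 50% or more; inactive means inhibition below 50%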;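 further: plate controls were induced DMSO wells for no effect and uninduced yeast grown without galactose for full effect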
tim23-1 confirm – tim23-1 mutant yeast growth inhibitors, confirmation, luminescence, single concentration; shares compounds with tim23-1 inh; S. cerevisiae tim23-1 growth, BacTiter-Glo luminescence, 24 h; inhibition, % at 20 µM; 4,400 tested, 83% active; AID 463218, 2010;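 active means inhibition above about 39% in either of two replicate wells at 20 µM, limit read from the data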;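 further: temperature-sensitive tim23-1 mutant grown at 25 °C; 0% = DMSO wells with yeast and 100% = medium wells without yeast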
Starred values were filed as active, the others as inactive; x = no result shown; ! = a repeat was not active.

SMILES | tim10-1 inh | Yeast superoxide | tim23-1 inh | TIM10 inh | NALP3 yeast inh | tim23-1 confirm
Cc1ccc(NC(=O)c2cc(C)nc3ccccc23)cc1 | 7 | 106 | -3 | -5 | 14 | x
CCOC(=O)c1c(CN(C)C)n(C)c2c(O)c(N=NC(N)=O)c3ccc(Br)cc3c12 | 30 | 105 | 54* | 28 | 26 | 37
COC(=O)CNC(=O)COC(=O)c1cc(SC)ccc1Cl | 2 | 86 | 7 | 1 | -5 | x
Cc1ccc(NC(=O)c2ccc3c(c2)OCCO3)cc1C | 15 | 104 | 64* | 33 | 44 | 63*
Oc1c(Br)cc(Br)cc1CNc1cccc2cccnc12 | 27 | 101 | 57* | 26 | 19 | 62*
O=C(CCC1CCCN(C(=O)c2ccoc2)C1)NCc1ccccc1F (stereo unspecified) | 7 | 98 | -2 | -7 | -2 | x
CC1=Nc2cc(C(=O)NCC3CCCO3)ccc2Sc2ccc(C)cc21 (stereo unspecified) | 12 | 96 | 12 | -8 | 2 | x
C/C(=N\Nc1nc(C)cc(-c2ccccc2)n1)c1ccc(O)cc1 | 30 | 98 | 50* | 26 | 4 | 49*
CCOc1ccc(NS(=O)(=O)c2csc(C(N)=O)c2)cc1 | -19 | 104 | 15 | 4 | 8 | x
CC(=O)c1cccc(NC(=O)CN(Cc2ccccc2)S(C)(=O)=O)c1 | 2 | 103 | -6 | -1 | 17 | x
COC(=O)c1c(C)cc(O)c(C=O)c1O | 9 | 93 | 56* | 0 | 8 | 45*
CCc1c(C)sc2nc(C(C)C)nc(SCC(=O)N3CCc4ccccc4C3)c12 | 19 | 86 | 51* | 24 | 9 | 41*
Cc1ccc(O)c(CNc2cnc3ccccc3c2)c1 | -6 | 102 | 57* | 3 | 35 | 42*
COc1ccccc1-c1cc(C(=O)N2CCN(S(=O)(=O)c3ccc(C)cc3)CC2)[nH]n1 | 9 | 106 | 9 | 20 | 0 | x
O=C(NCC1COc2ccccc2O1)c1ccc(NC(=O)c2ccco2)cc1 (stereo unspecified) | 36 | 103 | 58* | 33 | 6 | 53*
CCN=C1S/C(=C\c2cn(C(C)=O)nc2-c2ccccc2)C(=O)N1CC | 28 | 107 | 53* | 29 | 6 | 48*
FC(F)(F)c1cccc(Sc2cc(C(F)(F)F)nc(-c3ccccn3)n2)c1 | 28 | 102 | 51* | 25 | 22 | 43*
COC(=O)c1ccc2c(=O)[nH]c(COC(=O)c3c(-c4ccccc4Cl)noc3C)nc2c1 | 14 | 101 | 1 | 13 | 12 | x
Cc1cc(C)c(S(=O)(=O)Nc2nnc(C3CCCCC3)s2)c(C)c1 | 40 | 88 | 39 | 9 | 6 | x
Cc1nc(-c2cnn(-c3ccccc3)c2)c2cc(C)oc2n1 | 24 | 102 | 51* | 34 | 27 | 45*
CCOc1ccccc1N1CCN(C(=S)NCc2ccc(Cl)cc2)CC1 | 39 | 108 | 55* | 35 | 9 | 46*
CCn1c(SCC(=O)NC2CC2)nnc1-c1cccc(OC)c1 | 2 | 103 | -7 | 3 | 5 | x
CCOc1ccc(CCNC(=O)CN2C(=O)CCSc3ccccc32)cc1 | 15 | 100 | 33 | 23 | 17 | x
CC(=O)N1CCN(c2ccc(NC(=O)c3ccc([N+](=O)[O-])o3)cc2Cl)CC1 | 13 | 141 | 51* | 35 | 19 | 76*
c1ccc(-c2cn3c4c(sc3n2)CCCC4)cc1 | 24 | 113 | 55* | 34 | 35 | 60*
SMILES | tim10-1 inh | Yeast superoxide | tim23-1 inh | TIM10 inh | NALP3 yeast inh | tim23-1 confirm
C=CCS/C(N)=N\N=C\c1cc(Br)cc([N+](=O)[O-])c1O | 11 | 124 | 55* | 17 | 31 | 44*
C=CCNC(=O)c1ccc2c3n(nc2c1)-c1ccc(Cl)cc1CO3 | 30 | 104 | 59* | 23 | 16 | 50*
COc1ccc(CC(=O)Nc2c3c(nn2-c2ccccc2C)CS(=O)C3)cc1 (stereo unspecified) | 14 | 75 | 97* | -12 | 0 | 4
O=C1OCCC1Sc1nc2ccccc2c(=O)n1Cc1ccc(F)cc1 (stereo unspecified) | 33 | 93 | 50* | 26 | 7 | 23
O=C1CC(N2C(=O)/C(=C/C=C/c3ccccc3)SC2=S)C(=O)N1c1ccccc1 (stereo unspecified) | 38 | 120 | 40 | 37 | 11 | x
O=C(COC(=O)c1ccc(F)cc1Cl)NC1CCCCCCC1 | 19 | 87 | 51* | 23 | 26 | 42*
COc1ccccc1Nc1ccc([N+](=O)[O-])cc1N | 36 | 95 | 55* | 27 | 31 | 41*
O=C(CN1C(=O)C(=O)N(CCC2=CCCCC2)C1=O)c1c[nH]c2ccccc12 | 13 | 108 | 60* | 40 | 6 | 39*
CCOc1cccc(CN(C)CC2CCCN(CCc3ccc(Cl)cc3)C2)c1O (stereo unspecified) | -78 | 109 | -98 | -234 | 31 | x
CC(O)(CS(=O)(=O)Cc1ccc(Cl)cc1)C(=O)Nc1cccc(C(F)(F)F)c1 (stereo unspecified) | 23 | 95 | 7 | 6 | 11 | x
COc1ccc(-c2cc(-c3ccccc3O)[nH]n2)cc1 | 22 | 101 | 69* | 25 | 15 | 62*
CC(C)OC(=O)CSc1nnc(-c2cnccn2)n1Cc1ccco1 | 9 | 88 | 11 | 9 | 6 | x
Cc1ccc(Cl)c(OCC(=O)Nc2ccc(S(=O)(=O)NC3=NCCCCC3)cc2)c1 | -7 | 103 | -3 | -3 | 18 | x
CC1=CC(=O)c2ccccc2C1=O | 18 | 104 | 51*! | 7 | -13 | 63*
S=c1[nH]nc(COc2ccccc2)n1/N=C/C=C/c1ccccc1 | 16 | 93 | 7 | 20 | 22 | x
O=c1cc(O)c2c(=O)n(Cc3ccccc3)c3ccccc3c2o1 | -16 | 70 | 13 | 8 | 41 | x
O=[N+]([O-])c1cccc(Cl)c1NCCNS(=O)(=O)c1ccccc1 | 28 | 119 | 26 | 10 | -4 | x
CCn1c(Cn2nnc(-c3ccccc3)n2)nnc1SCc1ccc(Cl)c(Cl)c1 | 33 | 107 | 53* | 28 | 25 | 45*
NC(=O)C1CC12c1ccccc1-c1ccccc12 (stereo unspecified) | 22 | 103 | 5 | -2 | 8 | x
O=C(O)CN1C(=O)/C(=C\c2cc(Br)ccc2OCc2ccc(Cl)cc2Cl)SC1=S | 28 | 120 | 53* | 19 | 8 | 56*
COc1ccc(-c2cc(C(=O)N3CCc4ccccc4C3)no2)cc1 | 21 | 101 | 41 | 6 | 27 | x
COc1ccccc1N1CCN(C(=O)c2cc(-c3ccc(F)cc3)on2)CC1 | 30 | 107 | 49 | 27 | 19 | x

Assay outcomes: PubChem, several laboratories
